Hit rate of the full screen: of about 320,000 compounds, about 1,300 (0.41%) were called active. Not shown: some 3% with an inconclusive outcome. No rule for the calls is given here. Only a sample is shown. Potency and affinity values are given separately.
test: growth inhibition of non-replicating M. tuberculosis (AID 488890); conditions: Mycobacterium tuberculosis non-replicating, at 25 µM, stronger effect = higher value;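 also: plate controls were DMSO cells for no effect and high antibiotic wells for full effect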

Row | SMILES | inhibition [%]
1 | COc1ccc(C)cc1-n1nnnc1SCC(=O)Nc1cccnc1Cl | 17.6
2 | O=C(NCC(=O)N1CCN(c2ccccn2)CC1)c1ccc(Br)o1 | -3.21
3 | Cc1ccc(COC(=O)NCc2cccnc2)cc1 | 4.06
4 | Cc1cc(C)c(C)c(S(=O)(=O)Nc2ccc(C(=O)N3CCCC3)cc2)c1C | 5.64
5 | O=[N+]([O-])c1ccc2nonc2c1Nc1cccc(F)c1 | 32.1
6 | COc1cc(C(=O)N2CCN(C(=O)c3ccccc3)CC2)cc(OC)c1OC | -17.1
7 | O=C(CCCN1CCC(c2ccccc2)C1)c1ccc2c(c1)OCCO2 (stereo unspecified) | 12.3
8 | COc1ccc(-n2nc3c(c2NC(=O)c2ccco2)CS(=O)(=O)C3)cc1 | 3.65
9 | CC(/C=N/N1CCN(c2ccc(C)cc2)CC1)=C\c1ccccc1 | 10.7
10 | COc1ccccc1N1CCN(C(=O)c2sc3nc(-c4ccc(F)cc4)cn3c2C)CC1 | 40.2
11 | CC(=O)N1CCN(C(=O)c2ccc(-c3ccccc3Cl)o2)CC1 | 5.06
12 | NC(=O)C1CCN(C(=O)c2ccc(-c3ccccc3Cl)o2)CC1 | -8.98
13 | CC(C)OP(=O)(OC(C)C)C(Nc1ccccn1)c1ccc(F)cc1 (stereo unspecified) | -0.14
14 | O=C(Cn1cnc2c(nnn2Cc2ccc(Cl)cc2)c1=O)OCc1ccccc1 | -1.54
15 | O=C(Nc1nccs1)C(Cl)(Cl)Cl | 5.95
16 | Cc1cc(C)c2ccc(N)nc2c1O | 41.3
17 | Cc1cc(C)c2ccc(C(=O)O)nc2c1O | 15.6
18 | CC(=N/O)/C(C)=N\NC(=O)c1ccccn1 | 33
19 | O=C(Nc1ncccn1)c1ccc([N+](=O)[O-])cc1 | 34
20 | Cc1cccnc1NC(=O)c1ccc([N+](=O)[O-])o1 | 70.2
21 | O=C(NNC(=O)c1ccc([N+](=O)[O-])o1)c1ccccc1 | 70
22 | O=C(Nc1ccccn1)c1ccco1 | 2.01
23 | O=C1CN(C(=O)CSc2nnnn2-c2ccc(Cl)cc2)c2ccccc2N1 | 20.5
24 | CC(OC(=O)C1CCN(S(=O)(=O)c2ccc(Cl)cc2)CC1)C(=O)NC1CCCCC1C (stereo unspecified) | 17.7

Row | SMILES | inhibition [%]
25 | COc1ccc(-c2sc3ccc(N4CCOCC4)cc3c2C#Cc2ccsc2)cc1 | 36.8
26 | COc1cccc(C2C(C(=O)OC(C)C)=C(C)N=c3s/c(=C\c4ccc(C(=O)O)cc4)c(=O)n32)c1 (stereo unspecified) | -6.22
27 | COc1ccc(NC(=S)N2CCNC(=O)C2CC(=O)Nc2cccc(Cl)c2C)cc1 (stereo unspecified) | 51.6
28 | CC(=O)Nc1ccc(N=Nc2c(C)[nH]n(C(N)=S)c2=O)cc1 | -7.76
29 | CC(=O)N(C)c1ccc(N=Nc2c(C)[nH]n(C(N)=S)c2=O)cc1 | -34.4
30 | CCN(CC)S(=O)(=O)c1ccc(N=Nc2c(C)[nH]n(C(N)=S)c2=O)cc1 | -7.96
31 | Cc1ccc([N+](=O)[O-])cc1N=Nc1c(C)[nH]n(C(N)=S)c1=O | -4.79
32 | O=C(Cn1nc(Cc2cccnc2)c2ccccc2c1=O)N1CCN(c2ccccn2)CC1 | 2.03
33 | Cc1ccccc1CNC(=O)C(=O)NCC1OCCCN1S(=O)(=O)c1ccc(F)cc1C (stereo unspecified) | 16.5
34 | Cc1cc(C)n2nc(SCC(=O)c3cc(C)n(-c4cc(C)on4)c3C)nc2n1 | 35.9
35 | NC(=O)NCC12CC3CC(CC(C3)C1)C2 | -1.98
36 | O=C(O)COc1ccc(S(=O)(=O)N2CCCC2)cc1 | -9.2
37 | CNC(=O)COc1ccc(S(=O)(=O)N2CCCC2)cc1 | -27.9
38 | COc1cccc(-c2cn(-c3cccc(C(F)(F)F)c3)c(=S)[nH]2)c1 | 5.54
39 | COC(=O)c1ccc2nccnc2c1 | -20.4
40 | Cc1cccc(OC(=O)c2cccnc2)c1 | 74.1
41 | CN(Cc1ccccc1)C(=O)c1ccc(NC(=O)c2ccccc2)cc1 | -0.423
42 | Cn1c(-c2ccccc2)cc2ccccc21 | -0.86
43 | CCOc1c(C(N)=O)cc([N+](=O)[O-])cc1[N+](=O)[O-] | 7.1
44 | Cc1ccc(CNc2ccc([N+](=O)[O-])cc2C(N)=O)cc1 | -0.61
45 | COc1ccc(CCNC(=O)c2cc3cc(F)ccc3nc2C)cc1OC | 2.52
46 | O=C(O)CCCN=CC1=C(O)CNC1=O | 2.02
47 | CCOc1ccccc1Oc1coc2cc(OCC(=O)O)ccc2c1=O | -6.12
48 | COc1ccccc1-c1coc2cc(OC(=O)/C=C/c3ccccc3)ccc2c1=O | 33.4

Row | SMILES | inhibition [%]
49 | COc1ccc(-c2oc3ccccc3c(=O)c2OCC(=O)O)cc1 | 6.78
50 | COc1ccc(-c2oc3ccccc3c(=O)c2OC(C)=O)cc1 | 64.7
51 | COc1ccccc1Oc1coc2cc(OCC(N)=O)ccc2c1=O | 32.8
52 | COc1ccccc1-c1coc2cc(OC(=O)N3CCOCC3)ccc2c1=O | 17.2
53 | CCC(=O)NCCNc1ccc([N+](=O)[O-])cn1 | -5.26
54 | Cc1onc(C(N)=O)c1C(=O)Nc1ncc(C(F)(F)F)cc1Cl | -30.8
55 | Cc1ccc(C(=O)N2CCN(c3ccccc3F)CC2)cc1NC1=NC2CS(=O)(=O)CC2S1 (stereo unspecified) | -2.79
56 | CC(Cc1cccs1)NC(=O)Nc1cccc(Cl)c1 (stereo unspecified) | 48.3
57 | CC(Cc1cccs1)NC(=O)c1cccs1 (stereo unspecified) | 75.3
58 | CNc1ccc(C2(O)C(=O)c3ccccc3C2=O)cc1 | 50.8
59 | CCN(c1ccc(NC(=O)COC(=O)c2ccc(S(=O)(=O)N3CCCC3)cc2)cc1)C(C)C | 11.1
60 | COC(=O)/C(=C1/Oc2ccc(C)cc2S1)C(F)(F)F | 6.15
61 | COC(=O)/C(=C1/Oc2ccc(C(C)(C)C)cc2S1)C(F)(F)F | 32.3
62 | CC(=O)c1cccc(NC(=O)CN(C)S(=O)(=O)c2ccccc2)c1 | 1.23
63 | CC[C@H](C)[C@H](NC(=O)[C@H](Cc1ccc(O)cc1)NC(=O)[C@@H](N)C(C)C)C(=O)N[C@@H](Cc1cnc[nH]1)C(=O)N1CCC[C@H]1C(=O)N[C@@H](Cc1ccccc1)C(=O)O | -4.04
64 | CN(C)S(=O)(=O)c1ccc(N2CCCC2)c(C(=O)NNC(=O)c2ccccc2)c1 | 37.4
65 | COc1cc(/C=N/Nc2nc(C)cc(C)n2)ccc1OC(=O)c1ccco1 | 23.8
66 | O=c1cc(-c2cccs2)oc2ccc(Cl)cc12 | 19.9
67 | O=c1oc(-c2cccs2)nc2ccc(Cl)cc12 | 79.1
68 | CC(NC(=O)CCNC(=O)c1ccco1)c1ccccc1 (stereo unspecified) | -4.55
69 | CCCCCC1CC(CC(=O)Nc2ccc([N+](=O)[O-])cc2)C(=O)O1 (stereo unspecified) | 29.9
70 | CCCCCCC1CC(CC(=O)Nc2ccc([N+](=O)[O-])cc2)C(=O)O1 (stereo unspecified) | 46
71 | OCCCC1CCCN(Cc2cn[nH]c2-c2ccc(F)cc2F)C1 (stereo unspecified) | -4.41
